According to the supplement of paper PMC10981050:
“And” between values parts separate entries of the source, which are not always exact repeats. Equal values may be shown once. Where a name gives a salt, the structure may show the parent alone.

Columns and labels:
Experiment in all cases: cell viability relative to vehicle control; higher = less cytotoxic
Conditions in all cases: 10 µM
[1] = test system: K562
Outline: (§1)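 CRISPR-edited SRSF2 P95 mutant and isogenic wild-type clones of four leukaemia lines were screened against Selleck bioactive, kinase and epigenetic probe libraries, with identity-inconsistent compounds removed. Compounds were acoustically dispensed into 384-well plates at a single 10 µM dose, with 2000 cells in 50 µL medium per well. After 48 h, supernatant was removed and CellTiter-Glo luminescence was read. Viability was expressed as percent of the on-plate DMSO vehicle control, analysed in Genedata Screener.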

[2] = test system: MARIMO
Outline: as §1

[3] = test system: MOLM14
Outline: as §1

[4] = test system: OCI-AML2
Outline: as §1

SMILES | cell viability ([1]; SRSF2 genotype: SRSF2 P95H/wt) | cell viability ([1]; SRSF2 genotype: SRSF2 wt/wt) | cell viability ([2]; SRSF2 genotype: SRSF2 P95H/wt) | cell viability ([2]; SRSF2 genotype: SRSF2 wt/wt) | cell viability ([3]; SRSF2 genotype: SRSF2 P95H/wt) | cell viability ([3]; SRSF2 genotype: SRSF2 wt/wt) | cell viability ([4]; SRSF2 genotype: P95H/wt) | cell viability ([4]; SRSF2 genotype: wt/wt)
CC1=C(/C=C/C(C)=C/C=C/C(C)=C/C=C/C=C(C)/C=C/C=C(C)/C=C/C2=C(C)CCCC2(C)C)C(C)(C)CCC1 [Beta Carotene] | 100% and 103% | 92% | 93.3% | 101% | 93.8% | 98% | 98.3% | 105%
CC(=O)c1cc([N+](=O)[O-])c(Sc2ccc(F)cc2F)s1 | 69% and 79.6% | 71% | 57.1% | 54.2% | 13.7% | 12.3% | 76.6% | 35.3%
CC[C@@]1(O)C(=O)OCc2c1cc1n(c2=O)Cc2cc3cc(O)ccc3nc2-1 [10-Hydroxycamptothecin] | 8.49% and 21.1% | 9.32% | 4.98% | 3.83% | 0.7% | 0.58% | 0.54% | 1.46%
Nc1cccc2c1C(=O)N(C1CCC(=O)NC1=O)C2=O (stereo not given) [Pomalidomide] | 102% and 96.9% | 88% | 87.4% | 99% | 88.5% | 93.5% | 120% | 121%
C=C1CCC2C(C)(COC(=O)CCC(=O)O)C(OC(=O)CCC(=O)O)CCC2(C)C1C=CC1=CCOC1=O (stereo not given) [Dehydroandrographolide Succinate] | 114% and 108% | 111% | 101% | 101% | 109% | 107% | 106% | 105%
O=C(O)CCC(=O)Nc1ccc(Br)cn1 [Bikinin] | 100% and 97.8% | 106% | 104% | 104% | 102% | 106% | 102% | 99.7%
N=C(N)c1ccc(OCCCCCOc2ccc(C(=N)N)cc2)cc1 [Pentamidine isethionate] | 53.9% and 50% | 55.9% | 63.3% | 62.8% | 72% | 70.5% | 65.5% | 57.8%
N=C1NC(=O)/C(=C/c2ccc(O)cc2)S1 [Mirin] | 93.7% and 96.5% | 101% | 86.4% | 87.3% | 76.5% | 85.1% | 64.9% | 71%
Nc1nc(N)c2nc(-c3cccc(O)c3)c(-c3cccc(O)c3)nc2n1 | 95% and 105% | 88.6% | 111% | 101% | 108% | 107% | 98.5% | 91.4%
COc1ccc(C2=NC(c3ccc(Cl)cc3)C(c3ccc(Cl)cc3)N2C(=O)N2CCNC(=O)C2)c(OC(C)C)c1 (stereo not given) [Nutlin-3b] | 90.3% and 93.2% | 89.3% | 87.5% | 97.1% | 77.2% | 86.7% | 84.5% | 89.8%
CO[C@@]12[C@H](COC(N)=O)C3=C(C(=O)C(C)=C(N)C3=O)N1C[C@@H]1N[C@@H]12 [Mitomycin C] | 17.1% and 28% | 21% | 5.24% | 2.95% | 0.73% | 0.37% | 0.41% | 0.98%
C[C@@]1(C(=O)Nc2ccc(F)nc2)CCCN1c1nc(Nc2cc(C3CC3)n[nH]2)c2cccn2n1 | 61.4% and 72.2% | 63.7% | 38.7% | 33.2% | 7.43% | 9.62% | 7.63% | 19.3%
CC(C)(C)c1[nH]cnc1/C=c1\[nH]c(=O)/c(=C/c2ccccc2)[nH]c1=O [NPI-2358 (Plinabulin)] | 10.3% and 31% | 31.4% | 7.45% | 11% | 1.68% | 1.52% | 2.13% | 5.45%
CC(C)(C)NC[C@H](O)COc1nsnc1N1CCOCC1 [Timolol Maleate] | 98.8% and 98.3% | 97.4% | 101% | 106% | 99.3% | 103% | 103% | 109%
O=C(O)[C@@]1(CCCCCCOc2ccc(Cl)cc2)CO1 [Etomoxir (Na salt)] | 113% and 110% | 115% | 104% | 110% | 106% | 108% | 107% | 96.8%
C=CC(=O)N1CC[C@@H](Oc2nc(Nc3ccc(N4CCC(N5CCN(C)CC5)CC4)cc3)c(C(N)=O)nc2CC)C1 [ASP8273 (Naquotinib)] | 51.2% and 34.1% | 47.1% | 26.7% | 29.7% | 8.47% | 10.5% | 20.4% | 24.4%
O=C(O)Cc1ccccc1Nc1c(Cl)cccc1Cl [Diclofenac Diethylamine] | 102% and 108% | 95.4% | 105% | 101% | 106% | 102% | 105% | 103%
CC1(N)CCN(c2cnc(-c3cccc(Cl)c3Cl)c(N)n2)CC1 [SHP099 hydrochloride] | 64.7% and 71.4% | 71.9% | 96% | 106% | 29.6% | 22.8% | 25.4% | 38.7%
NC(=O)c1cnc(NCCc2ccc(O)c(Cl)c2)nc1NCc1ccccc1 | 34.2% and 38.5% | 33.3% | 8.49% | 5.28% | 5.95% | 1.62% | 8.8% | 13.2%
C1CCN2C[C@@H]3C[C@@H](CN4CCCC[C@@H]34)[C@H]2C1 [Sparteine] | 95% and 97.6% | 91.1% | 96.8% | 94.9% | 99% | 94.8% | 97.5% | 94.3%

SMILES | cell viability ([1]; SRSF2 genotype: SRSF2 P95H/wt) | cell viability ([1]; SRSF2 genotype: SRSF2 wt/wt) | cell viability ([2]; SRSF2 genotype: SRSF2 P95H/wt) | cell viability ([2]; SRSF2 genotype: SRSF2 wt/wt) | cell viability ([3]; SRSF2 genotype: SRSF2 P95H/wt) | cell viability ([3]; SRSF2 genotype: SRSF2 wt/wt) | cell viability ([4]; SRSF2 genotype: P95H/wt) | cell viability ([4]; SRSF2 genotype: wt/wt)
CCCCCCCC(=O)CCc1ccc(O)c(OC)c1 [6-Paradol] | 93.9% and 99.3% | 104% | 93.3% | 99.7% | 94.3% | 104% | 94.1% | 91.6%
N#Cc1cc2cc(CN3CCC(Nc4ncnc5sc(CC(F)(F)F)cc45)CC3)ccc2[nH]1 | 3.53% and 2.57% | 19.3% | 44.3% | 51.2% | 22.6% | 23.4% | 0.63% | 21.5%
O=c1cc(-c2ccc(OC3OC(CO)C(O)C(O)C3O)cc2)oc2c(C3OC(CO)C(O)C(O)C3O)c(O)cc(O)c12 (stereo not given) [4'-O-Glucosylvitexin] | 97% and 102% | 101% | 97.3% | 91.7% | 99.6% | 99% | 97.4% | 96.8%
CCOCCn1c(C2CCN(CCc3ccc(C(C)(C)C(=O)O)cc3)CC2)nc2ccccc21 [Bilastine] | 105% and 108% | 113% | 107% | 104% | 107% | 106% | 108% | 96.2%
COc1cc(F)c(F)c(Nc2ccc(I)cc2F)c1NS(=O)(=O)C1(C[C@H](O)CO)CC1 [Refametinib (RDEA119, Bay 86-9766)] | 53.8% and 59.1% | 62.1% | 31.8% | 33% | 30.7% | 22.7% | 35.4% | 35.1%
COc1cc2nc(N3CCCC3)nc(NCCCCCN3CCCC3)c2cc1OC | 2.75% and 3.32% | 4.26% | 9.85% | 3.33% | 0.26% | 0.27% | 0.31% | 0.37%
Cc1ccc(C(=O)Nc2ccc(Oc3cc4cnn(C)c4cc3-c3cn[nH]c3)c(F)c2)c(=O)n1-c1ccc(F)cc1 | 82.9% and 87.4% | 87.2% | 88.5% | 103% | 8.56% | 12.4% | 27.6% | 31.6%
O=C1C[C@@H](c2ccc(O[C@@H]3O[C@H](CO)[C@@H](O)[C@H](O)[C@H]3O)cc2)Oc2cc(O)ccc21 [Liquiritin] | 92.3% and 81.1% | 83.8% | 83.3% | 90.1% | 86.4% | 89% | 96.5% | 91.4%
Cc1c(C(=O)Nc2ccc(N3CCC(N4CCOCC4)CC3)c(C#N)c2)cnn1-c1ccc(Cl)cc1 | 8.99% and 14.7% | 47.6% | 6.27% | 12.2% | 11% | 1.97% | 8.8% | 11.4%
Clc1ncnc2nc[nH]c12 [6-Chloropurine] | 88.9% and 82.6% | 82.7% | 92.3% | 87% | 88.9% | 90.3% | 83.3% | 87.9%
COc1ccc(C(=O)O)c(O)c1 [4-Methoxysalicylic acid] | 104% and 95.4% | 107% | 98.6% | 99.3% | 98.1% | 106% | 101% | 106%
Nc1ncnc2c1c(-c1cccc(OCc3ccccc3)c1)cn2C1CC(CN2CCCC2)C1 (stereo not given) | 85.5% and 90.3% | 88.4% | 47.1% | 40.6% | 39.4% | 55.1% | 35.1% | 41.8%
COc1cc2nc(N3CCCN(C)CC3)nc(NC3CCN(Cc4ccccc4)CC3)c2cc1OC | 6.31% and 1.97% | 3.98% | 0.75% | 0.69% | 0.24% | 0.26% | 0.23% | 0.28%
CC(C)Oc1ccc(-c2cnc3c(-c4ccnc5ccccc45)cnn3c2)cc1 | 86.4% and 88.6% | 84.7% | 86.1% | 98% | 84.6% | 90.4% | 82.2% | 78.1%
Oc1ccc(OCc2ccccc2)cc1 [Monobenzone (Benoquin)] | 89.5% and 92.4% | 83.9% | 53.8% | 73% | 27.1% | 11.3% | 32.5% | 47.3%
CO[C@H]1C[C@H](O[C@H]2[C@H](C)O[C@@H](O[C@@H]3/C(C)=C/C[C@@H]4C[C@@H](C[C@]5(C=C[C@H](C)[C@@H](C6CCCCC6)O5)O4)OC(=O)[C@@H]4C=C(C)[C@@H](O)[C@H]5OC/C(=C\C=C\[C@@H]3C)[C@]54O)C[C@@H]2OC)O[C@@H](C)[C@@H]1O [Doramectin] | 33% and 39.8% | 37.1% | 36.8% | 29.4% | 24.6% | 29.9% | 15.3% | 17.3%
CC1=C[C@]2(O)O[C@@]3(CC2=C(C)C)[C@@H](C)CC[C@@H]13 [Curcumenol] | 106% and 103% | 99.5% | 96.5% | 109% | 102% | 99% | 88.6% | 99%
C=CC(=O)N1CCC(Oc2cc3c(Nc4ccc(Cl)c(Cl)c4F)ncnc3cc2OC)CC1 [Poziotinib (HM781-36B)] | 56% and 63.7% | 65.6% | 71.9% | 72.6% | 53.4% | 58% | 73.7% | 66.7%
CC(C)(Oc1ccc(C2CC2(Cl)Cl)cc1)C(=O)O (stereo not given) [Ciprofibrate] | 101% and 96.8% | 97.7% | 89.6% | 106% | 98% | 99.4% | 94.3% | 110%
C[C@H]1c2cccc(O)c2C(O)=C2C(=O)[C@]3(O)C(O)=C(C(N)=O)C(=O)[C@@H](N(C)C)[C@@H]3[C@@H](O)[C@@H]21 [Doxycycline] | 82.7% and 74.8% | 79.9% | 91.8% | 91.3% | 102% | 99.5% | 88.2% | 96.2%
